In all, about 5,500 compounds went through this assay and about 2,000 (36%) were called active. About 18% were inconclusive and are not listed. This is one part of the list. Unmarked numbers belong to inactive results. No stated cut-off is given here; in the data, active means normalized growth mostly below about 0.91 (no sharp cut-off); inconclusive means no clear call, values can overlap the other calls; inactive means mostly above about 0.92.
Assay: chemical genetic growth profiling, strain panel (AID 1159580);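 further: tested at 20 µM; growth read once vehicle control cultures reached saturation at 30 °C; 1 = growth at the plate median or of vehicle wells; lower values mean less growth of the strain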
Details: S. cerevisiae deletion strains, growth OD
[1] = locus YAL040C, strain CLN3, active compounds read low
[2] = locus YCL061C, strain MRC1 (second series), active compounds read low
[3] = locus YDR150W, strain NUM1, active compounds read low
[4] = locus YDR363W, strain ESC2, active compounds read low
[5] = locus YER002W, strain NOP16, active compounds read low
[6] = locus YGR078C, strain PAC10, active compounds read low
[7] = locus YMR307W, strain GAS1, active compounds read low
[8] = locus YNL153C, strain GIM3, active compounds read low
[9] = locus YNL175C, strain NOP13, active compounds read low
[10] = locus YNL197C, strain WHI3, active compounds read low
[11] = locus YNL224C, strain SQS1, active compounds read low
[12] = locus YOR083W, strain WHI5 (second series), active compounds read low
[13] = locus YAR019C, strain CDC15, active compounds read low
[14] = locus YBL105C, strain PKC1, active compounds read low
[15] = locus YBR135W, strain CKS1, active compounds read low
[16] = locus YBR136W, strain MEC1, active compounds read low
[17] = locus YBR160W, strain CDC28, active compounds read low
[18] = locus YDL017W, strain CDC7, active compounds read low
[19] = locus YDL028C, strain MPS1, active compounds read low
[20] = locus YDL101C, strain DUN1, active compounds read low
[21] = locus YDL108W, strain KIN28, active compounds read low
[22] = locus YDL132W, strain cdc53, active compounds read low
[23] = locus YDL214C, strain PRR2, active compounds read low
[24] = locus YDR052C, strain DBF4, active compounds read low
[25] = locus YDR054C, strain cdc34, active compounds read low
[26] = locus YDR226W, strain ADK1, active compounds read low
[27] = locus YDR477W, strain SNF1, active compounds read low
[28] = locus YER123W, strain YCK3, active compounds read low
[29] = locus YER133W, strain GLC7, active compounds read low
[30] = locus YFL009W, strain cdc4, active compounds read low
[31] = locus YFL029C, strain CAK1, active compounds read low
[32] = locus YFR003C, strain YPI1, active compounds read low
[33] = locus YFR019W, strain FAB1, active compounds read low
[34] = locus YFR028C, strain CDC14, active compounds read low
[35] = locus YGR040W, strain KSS1, active compounds read low
[36] = locus YGR052W, strain FMP48, active compounds read low
[37] = locus YGR092W, strain DBF2, active compounds read low
[38] = locus YHR030C, strain SLT2, active compounds read low
[39] = locus YHR079C, strain IRE1, active compounds read low
[40] = locus YHR082C, strain KSP1, active compounds read low
[41] = locus YHR205W, strain SCH9, active compounds read low
[42] = locus YIL147C, strain SLN1, active compounds read low
[43] = locus YJL095W, strain BCK1, active compounds read low
[44] = locus YJL128C, strain PBS2, active compounds read low
[45] = locus YJL157C, strain FAR1, active compounds read low
[46] = locus YJR016C, strain ILV3, active compounds read low
[47] = locus YJR066W, strain TOR1 (second series), active compounds read low
[48] = locus YJR066W, strain TOR1, active compounds read low
[49] = locus YKL048C, strain ELM1, active compounds read low
[50] = locus YKL067W, strain YNK1, active compounds read low
[51] = locus YKL101W, strain HSL1, active compounds read low
[52] = locus YKL193C, strain SDS22, active compounds read low
[53] = locus YKL203C, strain TOR2, active compounds read low
[54] = locus YLR113W, strain HOG1, active compounds read low
[55] = locus YLR133W, strain CKI1, active compounds read low
[56] = locus YLR403W, strain SFP1, active compounds read low
[57] = locus YML070W, strain DAK1, active compounds read low
[58] = locus YMR001C, strain CDC5, active compounds read low
[59] = locus YMR205C, strain PFK2 (second series), active compounds read low
[60] = locus YMR277W, strain FCP1, active compounds read low
[61] = locus YNL006W, strain LST8, active compounds read low
[62] = locus YNL020C, strain ARK1, active compounds read low
[63] = locus YNL161W, strain CBK1, active compounds read low
[64] = locus YNL183C, strain NPR1, active compounds read low
[65] = locus YNL207W, strain RIO2, active compounds read low
[66] = locus YNL222W, strain SSU72, active compounds read low
[67] = locus YNL307C, strain MCK1 (second series), active compounds read low
[68] = locus YOL078W, strain AVO1, active compounds read low
[69] = locus YOL136C, strain PFK27, active compounds read low
[70] = locus YOR061W, strain CKA2, active compounds read low
[71] = locus YOR329C, strain SCD5, active compounds read low
[72] = locus YPL031C, strain PHO85, active compounds read low
[73] = locus YPL153C, strain RAD53, active compounds read low
[74] = locus YPL204W, strain HRR25, active compounds read low
[75] = locus YPL209C, strain IPL1, active compounds read low
[76] = locus YPL256C, strain CLN2, active compounds read low
[77] = locus YPR025C, strain CCL1, active compounds read low
[78] = locus YPR106W, strain ISR1, active compounds read low
[79] = locus YPR111W, strain DBF20, active compounds read low
[80] = strain NNK1, active compounds read low
[81] = strain TSCII, active compounds read low
[82] = locus YAL013W, strain DEP1, active compounds read low
[83] = locus YMR263W, strain SAP30, active compounds read low

C[C@]12N[C@H](Cc3ccccc31)c1ccccc12
normalized growth [1]: 1.04 | normalized growth [2]: 0.988 | normalized growth [3]: 1 | normalized growth [4]: 0.953 | normalized growth [5]: 0.964 | normalized growth [6]: 0.973 | normalized growth [7]: 1 | normalized growth (locus YNL128W, strain TEP1, active compounds read low): 0.992 | normalized growth [8]: 0.978 | normalized growth [9]: 0.98 | normalized growth [10]: 0.957 | normalized growth [11]: 0.979 | normalized growth [12]: 0.995

O=C(CCn1c(=O)oc2ccccc21)Sc1ccc(Cl)cc1Cl
normalized growth [13]: 0.894 | normalized growth [14]: 0.935 | normalized growth [15]: 0.914 | normalized growth [16]: 0.913 | normalized growth [17]: 0.895 (active) | normalized growth [18]: 0.942 | normalized growth [19]: 0.884 (active) | normalized growth [20]: 0.971 | normalized growth [21]: 0.897 | normalized growth [22]: 0.9 | normalized growth [23]: 0.359 (active) | normalized growth [24]: 0.936 | normalized growth [25]: 0.748 (active) | normalized growth [26]: 0.899 | normalized growth [27]: 0.222 (active) | normalized growth [28]: 0.278 (active) | normalized growth [29]: 0.435 (active) | normalized growth [30]: 0.905 | normalized growth [31]: 0.878 | normalized growth [32]: 0.917 | normalized growth [33]: 0.311 (active) | normalized growth [34]: 0.914 | normalized growth [35]: 0.289 (active) | normalized growth [36]: 0.306 (active) | normalized growth [37]: 0.164 (active) | normalized growth [38]: 0.149 (active) | normalized growth [39]: 0.253 (active) | normalized growth [40]: 0.281 (active) | normalized growth [41]: 0.286 (active) | normalized growth [42]: 0.92 | normalized growth [43]: 0.229 (active) | normalized growth [44]: 0.907 | normalized growth [45]: 0.503 (active) | normalized growth [46]: 0.915 | normalized growth [47]: 0.197 (active) | normalized growth [48]: 0.227 (active) | normalized growth [49]: 0.745 (active) | normalized growth [50]: 0.597 (active) | normalized growth [51]: 0.433 (active) | normalized growth [52]: 0.903 | normalized growth [53]: 0.348 (active) | normalized growth [54]: 0.221 (active) | normalized growth [55]: 0.387 (active) | normalized growth [56]: 0.205 (active) | normalized growth [57]: 0.519 (active) | normalized growth [58]: 0.911 | normalized growth [59]: 0.662 (active) | normalized growth [60]: 0.873 (active) | normalized growth [61]: 0.91 | normalized growth [62]: 0.383 (active) | normalized growth [63]: 0.923 | normalized growth [64]: 0.249 (active) | normalized growth [65]: 0.908 | normalized growth [66]: 0.892 | normalized growth [67]: 0.196 (active) | normalized growth [68]: 0.918 | normalized growth [69]: 0.45 (active) | normalized growth [70]: 0.334 (active) | normalized growth (locus YOR231W, strain MKK1, active compounds read low): 0.251 (active) | normalized growth [71]: 0.936 | normalized growth [72]: 0.342 (active) | normalized growth [73]: 0.216 (active) | normalized growth [74]: 0.402 (active) | normalized growth [75]: 0.922 | normalized growth [76]: 0.255 (active) | normalized growth [77]: 0.923 | normalized growth [78]: 0.944 | normalized growth [79]: 0.92 | normalized growth [80]: 0.935 | normalized growth [81]: 0.898

N#Cc1cccc(Cn2c(=O)oc3ccccc32)c1
normalized growth [82]: 0.988 | normalized growth (locus YBR229C, strain ROT2, active compounds read low): 0.991 | normalized growth [20]: 0.977 | normalized growth [3]: 0.998 | normalized growth (locus YEL061C, strain CIN8, active compounds read low): 0.989 | normalized growth [6]: 1 | normalized growth (locus YGR229C, strain SMI1, active compounds read low): 0.985 | normalized growth [38]: 0.907 | normalized growth (locus YHR087W, strain rtc3, active compounds read low): 0.988 | normalized growth (locus YJL187C, strain SWE1, active compounds read low): 0.996 | normalized growth (locus YJR043C, strain POL32, active compounds read low): 1 | normalized growth (locus YJR075W, strain HOC1, active compounds read low): 0.986 | normalized growth (locus YKL190W, strain CNB1, active compounds read low): 1 | normalized growth (locus YLR039C, strain RIC1, active compounds read low): 1.04 | normalized growth (locus YLR058C, strain SHM2 (second series), active compounds read low): 0.998 | normalized growth (locus YLR085C, strain ARP6, active compounds read low): 1.11 | normalized growth (locus YLR262C, strain YPT6, active compounds read low): 1.01 | normalized growth (locus YML094W, strain GIM5, active compounds read low): 0.972 | normalized growth (locus YMR219W, strain ESC1, active compounds read low): 0.993 | normalized growth [83]: 0.995 | normalized growth [8]: 0.998 | normalized growth (locus YNL298W, strain CLA4 (second series), active compounds read low): 0.996 | normalized growth (locus YNL322C, strain KRE1, active compounds read low): 0.984 | normalized growth (locus YNR030W, strain Alg12, active compounds read low): 0.977 | normalized growth (locus YOL006C, strain TOP1, active compounds read low): 1.04 | normalized growth (locus YPL055C, strain LGE1, active compounds read low): 1.01 | normalized growth (locus YPL241C, strain CIN2, active compounds read low): 1.06 | normalized growth (locus YPR135W, strain CTF4, active compounds read low): 1

O=C(CCn1c(=O)oc2ccccc21)Sc1ccc(C(F)(F)F)cc1
normalized growth [13]: 0.931 | normalized growth [14]: 0.962 | normalized growth [15]: 0.957 | normalized growth [16]: 0.941 | normalized growth [17]: 0.951 | normalized growth [18]: 0.967 | normalized growth [19]: 0.925 | normalized growth [20]: 0.975 | normalized growth [21]: 0.94 | normalized growth [22]: 0.965 | normalized growth [23]: 0.793 | normalized growth [24]: 0.961 | normalized growth [25]: 0.936 | normalized growth [26]: 0.951 | normalized growth [27]: 0.742 | normalized growth [28]: 0.677 | normalized growth [29]: 0.876 | normalized growth [30]: 0.917 | normalized growth [31]: 0.937 | normalized growth [32]: 0.97 | normalized growth [33]: 0.942 | normalized growth [34]: 0.958 | normalized growth [35]: 0.7 | normalized growth [36]: 0.774 | normalized growth [37]: 0.473 (active) | normalized growth [38]: 0.318 (active) | normalized growth [39]: 0.479 (active) | normalized growth [40]: 0.781 | normalized growth [41]: 0.792 | normalized growth [42]: 0.935 | normalized growth [43]: 0.838 | normalized growth [44]: 0.929 | normalized growth [45]: 0.703 | normalized growth [46]: 0.966 | normalized growth [47]: 0.418 (active) | normalized growth [48]: 0.587 | normalized growth [49]: 0.897 | normalized growth [50]: 0.779 | normalized growth [51]: 0.834 | normalized growth [52]: 0.955 | normalized growth [53]: 0.937 | normalized growth [54]: 0.848 (active) | normalized growth [55]: 0.779 | normalized growth [56]: 0.799 | normalized growth [57]: 0.879 | normalized growth [58]: 0.938 | normalized growth [59]: 0.882 | normalized growth [60]: 0.919 | normalized growth [61]: 0.954 | normalized growth [62]: 0.783 | normalized growth [63]: 0.962 | normalized growth [64]: 0.778 | normalized growth [65]: 0.949 | normalized growth [66]: 0.935 | normalized growth [67]: 0.557 (active) | normalized growth [68]: 0.951 | normalized growth [69]: 0.851 | normalized growth [70]: 0.607 (active) | normalized growth (locus YOR119C, strain RIO1, active compounds read low): 0.922 | normalized growth [71]: 0.965 | normalized growth [72]: 0.732 | normalized growth [73]: 0.552 (active) | normalized growth [74]: 0.813 | normalized growth [75]: 0.971 | normalized growth [76]: 0.83 (active) | normalized growth [77]: 0.956 | normalized growth [78]: 0.956 | normalized growth [79]: 0.93 | normalized growth [80]: 0.96 | normalized growth [81]: 0.931

N[C@@H](Cn1oc(=O)[nH]c1=O)C(=O)O
normalized growth [82]: 1.01 | normalized growth [1]: 0.975 | normalized growth [2]: 0.991 | normalized growth [3]: 0.996 | normalized growth [4]: 0.968 | normalized growth [5]: 0.979 | normalized growth [6]: 0.979 | normalized growth [83]: 1.01 | normalized growth [7]: 1.02 | normalized growth [8]: 0.996 | normalized growth [9]: 0.99 | normalized growth [10]: 0.972 | normalized growth [11]: 0.989 | normalized growth [12]: 0.961

— PubChem BioAssay AID1159580 (chemical genetic matrix, 2015)
